# Compound activity from PubChem BioAssay.
# This is a sample that favours compounds with a hit; in the whole collection about 9.3% have one here.
# Sm TGR inh: S. mansoni TGR enzyme inhibition; purified TGR, DTNB reduction, TNB absorbance 405 nm; Potency, µM (titrated, usually from 114 µM), for inactives: at the top dose activity change, negative = inhibition, hits mostly inhibitors; 3% of 360,000 active; note: potency is the fitted concentration of half-maximal effect; nearly all actives have a fitted effect of over 60% in size
#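 TGR 20 nM + NADPH 100 uM (dispensed conc.), cpd preinc 15 min RT; start with NADPH (500 uM addition) then DTNB (15 mM addition). Kinetic TNB absorbance, 405 nm filter. Four-parameter Hill fit across titration.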
# FMDV inh: blocks foot and mouth disease virus. FMDV antiviral cell-based qHTS. Potency, µM (titrated, usually from 57.9 µM), for inactives: top-dose activity change, negative = inhibition, hits mostly inhibitors. 1.2% of 410,000 active; calls by dose curve; tested in HEK293T cells; note: read-out not given here; potency is the fitted concentration of half-maximal effect; nearly all actives have a fitted effect of over 45% in size
# Vaccinia Venus: vaccinia inhibition (Venus reporter) | AID 720580 | Vaccinia virus Venus reporter expression, fluorescence | 0.46% of 330,000 active | Potency, µM (highest dose often 36.5 µM), for the others: at the top dose activity change, negative = inhibition, usual class: inhibitors; calls by dose curve; tested in A549 cells; note: potency is the fitted concentration of half-maximal effect; nearly all actives have a fitted effect of over 30% in size
# HCMV antiviral: human cytomegalovirus inhibition | HFF cells, HCMV-luciferase reporter, 72 h; stronger effect = lower value | AID 1259415 | 4.5% of 410,000 active | activity change, negative = inhibition, % at 57.5 µM; in the data active = activity change below about -60%; inconclusive = no clear call, values can overlap the other calls; inactive = above about -39%
#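 Human foreskin fibroblasts infected with luciferase-reporter HCMV at MOI 1 PFU/cell, compounds at two doses. Luciferase measured 72 h post infection; normalized to buffer-only basal and Salinomycin (10uM) controls.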
# Vaccinia mCherry: vaccinia inhibition (mCherry reporter). Vaccinia virus mCherry reporter infection, fluorescence. Potency, µM (highest dose often 36.5 µM), for the others: at the top dose activity change, negative = inhibition, hits mostly inhibitors. 0.63% of 310,000 active; calls by dose curve; tested in A549 cells; note: potency is the fitted concentration of half-maximal effect; nearly all actives have a fitted effect of over 35% in size
# HCV inh: inhibitors of hepatitis C virus infection; 3.4% of 340,000 active; AID 651820; Potency, µM (doses to about 41.8 µM), without a hit: at the top dose activity change, negative = inhibition, hits mostly inhibitors; Huh7.5.1 HCVcc-Cre infection, luciferase reporter, 44 h; note: potency is the fitted concentration of half-maximal effect
#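 Antiviral activity was scored by luciferase reporter output from cells infected with HCVcc-Cre (~0.5 moi) in presence of compound, 44 h infection period, cells seeded 1,000/well 4 h prior.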
# Numbers without * were called inactive; i = inactive; u = inconclusive; x = no result shown; + = active, no number; [ ] = another dose, or the depositor's remark. Unless noted, calls come from the whole dose curve; as a rule, active = well fitted curve in the direction sought with a large enough effect; inconclusive = small, poorly fitted or top-dose-only effect, or another doubt; inactive = no such curve, though single readings can be large; an effect the other way counts as inactive or inconclusive. % is set by controls: 0 for no effect and ±100 for the full control effect.
SMILES,Sm TGR inh,FMDV inh,Vaccinia Venus,HCMV antiviral,Vaccinia mCherry,HCV inh
CSc1ccc(CNC(=O)C(C)n2nc(C)c3c(C)n(-c4ccccc4)nc3c2=O)cc1 (stereo not given),-1%,-23%,-13%,-62*,-9%,u
O=C(O)c1ccc(NC2=C(Cl)C(=O)c3ccccc3C2=O)cc1,u,25µM*,x,u,x,u
O=C1COc2ccc(C(=O)COC(=O)c3cnc(Cl)c(Cl)c3)cc2N1,-7%,-17%,-10%,0,-2%,23%
COc1cccc(N2CCN(C(=O)C3CCN(S(=O)(=O)c4ccc5c(c4)CC(C)N5C(C)=O)CC3)CC2)c1 (stereo not given),-2%,u,x,-20,x,11µM*
c1ccc(-c2nnc(CSc3nc4ccccc4[nH]3)o2)cc1,1%,-15%,-4%,-20,-6%,22%
CCCCn1c(N)c(N(CCOC)C(=O)C2CCN(S(=O)(=O)c3ccc(F)cc3)CC2)c(=O)[nH]c1=O,-3%,-28%,-9%,-36,-11%,1%
COc1ccc(CN2CCN(c3ccc(F)cc3)CC2)c(OC)c1OC,8%,-11%,-14%,8,-13%,u
Cc1c(-c2ccccc2)nc(N)c(C#N)c1-c1ccco1,35µM*,3%,x,-2,x,0%
COc1cccc(-c2nc(NC3CCCC3)c3ccccc3n2)c1O,0%,28µM*,x,x,x,2.8µM*
Cc1ccc(Cl)cc1NC(=O)c1sc2nc(C)c(C)c(C)c2c1N,-8%,21%,-1%,8,0%,x
COc1ccc(/C=C2/SC(=S)N(CCC(=O)N3CCN(C)CC3)C2=O)cc1,6%,17%,-25%,u,-10%,u
COc1ccc(C(=O)Oc2ccc(/C=N/Nc3ccc(Cl)c(C(=O)O)c3)cc2OC)cc1,-12%,-15%,-7%,39,u,18%
O=C(Nc1nc2ccccc2s1)c1ccc(N2CCCCC2)c([N+](=O)[O-])c1,-14%,-50%,-24%,-72*,-12%,u
CC(=O)c1cccc(NCC(=O)Nc2cc(S(=O)(=O)N3CCCCC3)ccc2C)c1,1%,0%,-16%,-35,-20%,11µM*
O=C(CNc1cccc(S(=O)(=O)N2CCCCC2)c1)Nc1cccc(F)c1,-3%,0%,-23%,u,-13%,-22%
CC(=O)N1c2ccc(S(=O)(=O)N3CCC(C(=O)NCCc4ccc(Cl)cc4)CC3)cc2CC1C (stereo not given),-10%,u,-23%,-40,0%,10µM*
Cn1c(CN2CCN(c3ccccc3NS(C)(=O)=O)CC2)nc2ccccc21,1%,-26%,x,16,x,-29%
O=C(Nc1cccc(F)c1)N1CCc2nc(NCc3cccc(Oc4ccccc4)c3)ncc2C1,x,u,u,-78*,-6%,x
COC(=O)c1ccccc1NC(=O)CN1CCOCC1,6%,4%,x,-3,x,9%
O=C(NCc1cccnc1)c1ccc(S(=O)(=O)N2CCCCC2)cc1,19%,-24%,-7%,-7,i,-7%
Cc1ccc(NC(=O)COc2cccc(/C=C3\SC(=S)N(CCC(=O)O)C3=O)c2)cc1Cl,-9%,-11%,-12%,-26,-12%,-25%
O=C(COC(=O)c1cc[n+]([O-])cc1)Nc1ccc2c(c1)OCCO2,10%,22%,-10%,-1,i,10%
COc1ccc(CCNc2c(C)c(C)nc3ncnn23)cc1,3%,u,u,-89*,u,u
COc1ccccc1OCCn1cc(C(=O)c2ccco2)c2ccccc21,0%,25µM*,-26%,61,u,u
COCCNC(=S)N1CCCC(CO)C1 (stereo not given),7%,-2%,-8%,-30,i,14%
SMILES,Sm TGR inh,FMDV inh,Vaccinia Venus,HCMV antiviral,Vaccinia mCherry,HCV inh
Cc1ccc(CNC(=O)C2(c3cccs3)CCOCC2)cc1,-5%,-6%,-7%,12,-12%,22%
Cc1cc2nc(/N=C(\N)NC(=O)C(C)C)nc(C)c2cc1C,3%,-27%,1µM*,-28,u,11µM*
Cc1nc2n(n1)C(c1ccccc1)C1=C(CC(c3ccco3)CC1=O)N2 (stereo not given),56µM*,0%,-16%,-3,-18%,8%
COc1ccccc1N=Nc1ccc(O)c2ncccc12,-35%,-10%,u,-73*,u,2.2µM*
CCOc1c2ccc(C(=O)NC3CCCc4ccccc43)cc2nn1C (stereo not given),-24%,37%,-15%,u,-7%,u
Cc1ccc(NC(=O)C2CCCN(S(=O)(=O)c3cccc4cccnc34)C2)cc1Cl (stereo not given),1%,u,-24%,-7,-30%,x
CN(Cc1ccccc1)C(=O)c1oc(=O)c2ccccc2c1-c1ccccc1,0%,-3%,-16%,5,i,-5%
O=C(CCCn1c(=O)c2cccn2c2ccccc21)Nc1cccc(Cl)c1,-9%,-17%,-9%,-70*,-13%,x
CCN(CC)S(=O)(=O)c1ccc(C)c(NCC(=O)Nc2ccc(C#N)c(Cl)c2)c1,-6%,-43%,u,u,-20%,13µM*
C=CCN1CCN(C(c2ccc(Cl)cc2)c2nnnn2CCc2ccc(OC)c(OC)c2)CC1 (stereo not given),-6%,-5%,-19%,-101*,i,12%
CCOC(=O)Cc1csc(NC(=O)CCS(=O)(=O)Cc2ccccc2)n1,20µM*,-22%,-20%,31,-15%,-17%
CC(=O)C1=NN(c2ccccc2)C2(S1)S/C(=C\c1ccccc1)C(=O)N2c1ccccc1 (stereo not given),-14%,-18%,-27%,-8,x,u
C=C(C)COc1ccc2c(c1)CCC1C2CCC2(C)C(=O)C(=NO)CC12 (stereo not given),x,0%,-6%,33,-12%,u
CC(=O)C1=C(C)NC(SCC(=O)c2ccc(Cl)cc2Cl)=C(C#N)C1c1ccco1 (stereo not given),0%,x,-3%,-68*,i,2.5µM*
c1cncc(-c2nc(NCCCn3ccnc3)c3ccccc3n2)c1,-2%,-11%,-1%,-67*,-8%,u
O=C1c2ccccc2-c2onc3ccc(NCCCn4ccnc4)c1c23,20µM*,x,21%,x,-1%,13µM*
CC[C@@H](C)[C@@H](C(=O)N1CCN(C(=O)OC(C)(C)C)CC1)n1cc(CCCCNC(=O)OC(C)(C)C)nn1,-9%,13µM*,-3%,-27,-2%,u
COc1cccc(NC(=O)/C=C/c2ccco2)c1,10µM*,38%,1%,16,i,-9%
